Records with an inconclusive call do not appear. Unmarked numbers belong to inactive results. Calls follow the shape of the full dose curve.

The assay is described as follows: qHTS for Inhibitors of Cell Surface uPA Generation: Wild-type Protective Antigen (WT-PrAg) Counterscreen for Cherry-picked Compounds. Also: 0% is about no effect. Conditions: cells, WT protective antigen toxicity counterscreen; series mostly up to 115 µM; activity (protection): at the top concentration. (In qHTS, concentration-response curves come from the screen itself.)
Regarding `CN(C)C(=S)Nc1ccc(S(=O)(=O)N2CCCCC2)cc1`, the “activity (protection)” value was -0.577%. To `CC(C(=O)Nc1nccs1)c1ccc([N+](=O)[O-])cc1` (stereo not given) belongs 4.26%; to `CCc1ccc(S(=O)(=O)NCCc2cn3cccc(C)c3n2)s1`, -0.94%; to `CN1CC[C@]23c4ccccc4N[C@H]1[C@]21CCN(C)[C@H]3Nc2ccccc21`, 11%. With `COc1ccccc1NC(=O)COc1ccc(C(=O)NCc2ccccc2)cc1OC`, the “activity (protection)” value is 0.351%. In the case of `CCC(CC)Nc1ccc(C(CC(N)=O)NC(=O)Cc2ccc(Br)cc2)cc1[N+](=O)[O-]` (stereo not given) it was -2.11%; in that of `CN(C(=O)CCn1c(=S)oc2ccccc21)c1ccc(F)cc1`, 7.17%.

`CCc1cc(CC)c(/C=N/NC(N)=O)c(CC)c1`: the “activity (protection)” value is -1.8%.

`COc1ccc(OC)c(S(=O)(=O)N2CCC(NC(=O)c3ccccc3)CC2)c1`: the “activity (protection)” value was 0.873%. Turning to `O=S(=O)(c1ccc2nc(N3CCN(c4ccccc4)CC3)ccc2c1)N1CCCCC1`, the “activity (protection)” value is 2.08%.

Turning to `Cc1nc(SCc2nc3ccccc3[nH]2)c2oc3cc([N+](=O)[O-])ccc3c2n1`, the “activity (protection)” value was -2.07%. For `Cn1c(=O)n(CC(=O)O)c(=O)c2c1nc1n2CCCN1CCc1ccccc1`, the “activity (protection)” value is -1.35%. On to `CC1Cc2nc(SCC(=O)N3CCCC3)n(C)c(=O)c2S1` (stereo not given), for which the “activity (protection)” value is -2.11%. As to `COc1cccc(NC(=O)c2nnn(CC(=O)Nc3cc(C)cc(C)c3)c2N)c1`, the “activity (protection)” value is 1.77%.

In the case of `O=C(CN(c1ccccc1F)S(=O)(=O)c1ccccc1)Nc1ccc2c(c1)OCCO2`, the “activity (protection)” value is -2.31%. To `CC(NC(=O)NC1CCCCC1)C(c1cccs1)N1CCN(C)CC1` (stereo not given) belongs 1.32%; to `COc1ccc(C2NC(=O)CCC2[N+](=O)[O-])c(OC)c1OC` (stereo not given), -1.26%. With `NC(=O)c1ccc(NC(=O)CN2CCN(S(=O)(=O)c3ccc4ccccc4c3)CC2)cc1`, the “activity (protection)” value was 1.81%. In the case of `CC(=O)N1CCN(C(=O)CSc2cc(C)c(Br)cc2C)CC1` it was -0.948%; in that of `Nc1nc2ccc(Br)cc2o1`, -1.4%; in that of `CN(CCO)c1ccc(C(C(=O)c2ccccc2)c2ccc(N(C)CCO)cc2)cc1`, -1.8%. For `COc1ccc(OC)c(S(=O)(=O)N2CCN(Cc3ccccc3)CC2)c1`, the “activity (protection)” value is 0.596%. Regarding `COc1cccc(-n2c(SCC(=O)Nc3cc(C)on3)nc3c([nH]c4ccccc43)c2=O)c1`, the “activity (protection)” value is 10.9%.

With `O=[N+]([O-])c1ccc(-c2cn3c(n2)SCC3)cc1`, the “activity (protection)” value was -1.19%. In the case of `Cc1ccc2cccc(OCCCOc3ccccc3CO)c2n1` it was 1.21%; in that of `CC(C)CNC(=O)COC(=O)CCC(=O)c1cccs1`, -0.0024%; in that of `COC(/C=C/Nc1ccc(Cl)cc1)=C(C#N)C#N`, 0.456%.

Regarding `O=C(Cn1cnc2c(OCc3ccccc3)ncnc21)NCCCN1CCCC1=O`, the “activity (protection)” value is -1.87%. To `Cc1ccccc1-c1nnc(SCC(=O)NCC2CCCO2)o1` (stereo not given) belongs 0.534%. In the case of `COc1cc(C(C)=O)ccc1OCc1cn(CC(=O)c2ccc(O)cc2)nn1` it was -1.14%; in that of `CC1CCCN(C(=O)c2ccc(CNc3c(N4CCCCC4)c(=O)c3=O)cc2)C1` (stereo not given), 0.517%. On to `CCc1ccc(NCc2nc(-c3ccccc3)no2)cc1`, for which the “activity (protection)” value was 0.157%. On to `Cc1cc(C(=O)NP(=O)(N2CCOCC2)N2CCOCC2)c(C)n1C1CC1`, for which the “activity (protection)” value is 2.08%. Turning to `Cc1cccc(C(=O)Nc2cc(=O)n(C)c(=O)n2C)c1`, the “activity (protection)” value was -1.45%. With `COc1ccc(CNC(=O)C2CCC(CNS(=O)(=O)c3ccc(C)cc3)CC2)cc1` (stereo not given), the “activity (protection)” value is -1.42%. To `CCCCCOC(=O)C1=C(C)NC(=O)NC1c1ccccc1` (stereo not given) belongs 0.914%. `CC1(c2cccc([N+](=O)[O-])c2)CC(C)(C)N(C(=O)c2ccccc2)c2ccccc21` (stereo not given): the “activity (protection)” value is -1.21%. With `COc1ccc(C(CNC(=O)C(C)Oc2ccc(Br)cc2)N2CCCC2)cc1` (stereo not given), the “activity (protection)” value was -1.61%.

In the case of `COc1ccc(C)cc1NC(=O)NNC(=O)C1CCC(C(C)(C)C)CC1` (stereo not given), the “activity (protection)” value was -2.37%. In the case of `Cc1cc(C)cc(NC(=O)C(OC(=O)c2ccc(O)cc2)c2ccccc2)c1` (stereo not given) it was -1.09%.

The values are drawn from PubChem BioAssay AID720518 (National Center for Advancing Translational Sciences (NCATS), 2013).
